This excerpt belongs to a sample that is enriched for hits.
Menin-MLL FL inh = qHTS Assay for Inhibitors Targeting the Menin-MLL Interaction in MLL Related Leukemias: Competition With Fluorescein Labeled MLL-derived Peptide | Fluorescence polarization, fluorescein-MLL peptide displacement from menin | FP activity change, % at 61.4 µM | 290,000 tested, under 10 active; active = well fitted curve in the direction sought with a large enough effect in the polarisation, not every such curve was filed as active; inconclusive = small, poorly fitted or top-dose-only effect, or effect the other way, or a change in a side signal; inactive = no such curve, though single readings can be large or run the other way; the % refers to the polarisation; note: % of control where 0% means no effect
CBFb-RUNX1 inh = qHTS Assay for Compounds Blocking the Interaction Between CBF-beta and RUNX1 for the Treatment of Acute Myeloid Leukemia | Runt-related transcription factor 1 (Homo sapiens) + Core-binding factor subunit beta … | AlphaScreen CBFb-His/RUNX1-biotin binding, biochemical | Potency, µM (top dose mostly 59.8 µM), for the others: top-dose activity, negative = inhibition, hits mostly inhibitors | 230,000 tested, under 10 active | AID 1477, 2009; note: % of control where 0% means no effect
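Compounds were screened at multiple concentrations against a preformed CBF-beta(His)/RUNX1(biotin) complex (30 nM of each) for 15 min at room temperature, followed by 90 min with nickel and streptavidin beads and AlphaScreen reading.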
CXXC DNA block = qHTS Fluorescence Polarization Assay for Inhibitors of MLL CXXC domain - DNA interaction. Histone-lysine N-methyltransferase 2A (Homo sapiens), Q03164. MLL-CXXC / FITC-HOXA9 DNA fluorescence polarization. Potency, µM (series often up to 115 µM), without a hit: at the highest dose activity change, negative = inhibition, hits mostly inhibitors. hit rate 0.037% among 290,000. AID 2662, 2010; active = well fitted inhibition curve with a large enough effect in the polarisation, with a control signal flat, not every such curve was filed as active; inconclusive = small, poorly fitted or top-dose-only effect, or effect the other way, or a change in a side signal; inactive = no such curve, though single readings can be large or run the other way; the % refers to the polarisation; note: potency is the fitted concentration of half-maximal effect
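Fluorescence polarization: 7 uM MLL-CXXC (stock) preincubated 5 min with compounds, then 50 nM fluorescein-HOX-A9 DNA (stock) added; 30 min ambient. Buffer 50 mM Tris-HCl pH 7.5, 50 mM NaCl, 1 mM DTT, 0.05% BSA.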
Menin-MLL TR inh = qHTS Assay for Inhibitors Targeting the Menin-MLL Interaction in MLL Related Leukemias: Competition With Texas Red Labeled MLL-derived Mutant Peptide; O00255; Menin + Texas Red MLL mutant peptide, fluorescence polarization; Potency, µM (doses to about 61.6 µM), for the others: top-dose FP activity change, negative = inhibition, actives largely listed as inhibitors; hit rate 0.23% among 270,000; active = well fitted inhibition curve with a large enough effect in the polarisation, with a control signal flat, not every such curve was filed as active; inconclusive = small, poorly fitted or top-dose-only effect, or effect the other way, or a change in a side signal; inactive = no such curve, though single readings can be large or run the other way; the % refers to the polarisation; note: potency is the fitted concentration of half-maximal effect; % of control where 0% means no effect
Target sequence (O00255 whole entry, looked up): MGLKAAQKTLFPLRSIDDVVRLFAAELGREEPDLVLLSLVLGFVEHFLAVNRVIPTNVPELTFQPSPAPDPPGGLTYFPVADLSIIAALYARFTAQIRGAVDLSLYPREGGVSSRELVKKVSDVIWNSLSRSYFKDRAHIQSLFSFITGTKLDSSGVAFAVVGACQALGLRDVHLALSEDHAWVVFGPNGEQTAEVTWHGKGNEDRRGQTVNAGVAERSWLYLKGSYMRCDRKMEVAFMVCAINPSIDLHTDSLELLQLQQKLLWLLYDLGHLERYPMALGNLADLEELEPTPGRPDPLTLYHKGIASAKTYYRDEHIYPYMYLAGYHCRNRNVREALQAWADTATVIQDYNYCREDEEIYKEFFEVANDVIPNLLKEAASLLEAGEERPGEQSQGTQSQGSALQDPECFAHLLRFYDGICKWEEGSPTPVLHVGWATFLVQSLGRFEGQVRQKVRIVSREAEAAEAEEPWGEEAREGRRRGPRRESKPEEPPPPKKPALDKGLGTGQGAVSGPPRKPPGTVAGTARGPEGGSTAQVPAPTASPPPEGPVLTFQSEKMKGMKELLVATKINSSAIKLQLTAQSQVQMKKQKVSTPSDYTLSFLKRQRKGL
MBNL1 CUG block = qHTS Assay for Inhibitors of MBNL1-poly(CUG) RNA binding. TR-FRET MBNL1-His/biotin-(CUG)12 binding, 665/545 ratio. hit rate 0.036% among 280,000. AID 2675, 2010. Potency, µM (titrated, usually from 57.5 µM), without a hit: at the top dose activity change, negative = inhibition, usual class: inhibitors; active = well fitted inhibition curve with a large enough effect in the signal ratio, with a control signal flat, not every such curve was filed as active; inconclusive = small, poorly fitted or top-dose-only effect, or effect the other way, or a change in a side signal; inactive = no such curve, though single readings can be large or run the other way; the % refers to the signal ratio; note: potency is the fitted concentration of half-maximal effect; % is set by controls: 0 for no effect and ±100 for the full control effect
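Ratiometric TR-FRET (665 over 545 nm, excitation 340 nm) tracks disruption of MBNL1-His/biotin-(CUG)12 complex after 60 min at room temperature, with compounds at 92 nM to 58 uM final.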
MBNL1-CUG FRET = qHTS Assay for Inhibitors of MBNL1-poly(CUG) RNA binding: Initial hit validation from the primary screen | shares compounds with MBNL1 CUG block | TR-FRET MBNL1-His / biotin-(CUG)12 binding, 60 min | Potency, µM (series often up to 57.6 µM), for the others: at the top dose activity change, negative = inhibition, usual class: inhibitors | hit rate 50% among 140
MBNL1-CUG Alpha = qHTS Assay for Inhibitors of MBNL1-poly(CUG) RNA binding: Initial hit validation in AlphaScreen assay for MBNL1-(CUG)12 binding; hit rate 30% among 140; shares compounds with MBNL1 CUG block; AID 493205, 2011; AlphaScreen MBNL1-His / biotin-(CUG)12 binding; Potency, µM (series often up to 57.7 µM), inactives show at the top dose activity, negative = inhibition, usual class: inhibitors
MBNL1 HTRF CS = qHTS Assay for Inhibitors of MBNL1-poly(CUG) RNA binding: Counterscreen HTRF assay. hit rate 20% among 120. His-Menin/biotin-MLL peptide TR-FRET counterscreen. Potency, µM (series often up to 57.6 µM), inactives show at the top dose activity, negative = inhibition, hits mostly inhibitors. shares compounds with MBNL1 CUG block
* marks the source's active call; other numbers are inactive results; ? = inconclusive; · = no result given. Unless noted, calls come from the whole dose curve; as a rule, active = well fitted curve in the direction sought with a large enough effect; inconclusive = small, poorly fitted or top-dose-only effect, or another doubt; inactive = no such curve, though single readings can be large; an effect the other way counts as inactive or inconclusive.

SMILES	Menin-MLL FL inh	CBFb-RUNX1 inh	CXXC DNA block	Menin-MLL TR inh	MBNL1 CUG block	MBNL1-CUG FRET	MBNL1-CUG Alpha	MBNL1 HTRF CS
COc1ccccc1NC(=O)Nc1ccnn1C1CCN(C(=O)c2ccccn2)CC1	·	·	1.2%	·	1.6%	·	·	·
COc1ccc(CCNC(=O)C2CC(=O)N(c3ccccc3)C2)cc1OC (centres undefined)	-1.8	26.0%	-7.4%	-22.1%	11.2%	-4.9%	-2.1%	1.3%
Cc1ccc(C)n1-c1nnc(N2CCC(C(=O)NCCCN3CC(C)CC(C)C3)CC2)s1 (centres undefined)	·	·	-1.7%	·	-0.8%	·	·	·
COc1ccc(C)cc1S(=O)(=O)Nc1ccc(F)c(Cl)c1	0.3	8.9%	3.9%	9.8%	25.1µM*	-3.0%	-10.6%	-3.3%
CC1=C(C)CC(C(=O)Nc2nc(C)cs2)C(C(=O)O)C1 (centres undefined)	-1.3	·	-7.7%	-3.7%	-2.3%	·	·	·
Cc1ccc(C(=O)Nc2ncc([N+](=O)[O-])s2)cc1	10.1	·	-9.8%	?	?	·	·	·
COc1cc(C(=O)Nc2ccc3nc(N4CCN(C)CC4)cc(C)c3c2)cc(OC)c1OC	0.0	·	-6.9%	-9.8%	22.4µM*	10.3µM*	-12.0%	29.1µM*
O=C(COC(=O)c1ccc2c(c1)OCO2)Nc1ncc(Cl)cc1Cl	4.5	8.3%	16.3%	1.2%	?	·	·	·
COC(=O)c1ccc(=O)c2nc3/c(=C/O)c(O)cc(=O)c3[nH]c12	?	·	-25.4%	·	?	0.259µM*	0.291µM*	5.2%
O=C(CSc1n[nH]c(-c2ccncc2)n1)NC1CCS(=O)(=O)C1 (centres undefined)	-4.0	-2.5%	-4.1%	2.6%	7.94µM*	10.3µM*	6.9%	?
C/C1=C2N=C(/C=C3N=C(/C(C)=C4\[N-][C@@](C)([C@@H]5N=C1[C@](C)(CCC(=O)NCC(C)OP(=O)(O)O[C@H]1[C@@H](O)[C@@H](n6cnc7cc(C)c(C)cc76)O[C@@H]1CO)[C@H]5CC(N)=O)[C@@](C)(CC(N)=O)[C@@H]4CCC(N)=O)[C@@](C)(CC(N)=O)[C@@H]\3CCC(N)=O)C(C)(C)[C@@H]/2CCC(N)=O.CC(=O)O.[Co] (some centres undefined)	·	·	·	·	·	·	·	93.7%
Cc1cc(C)cc(N2CCCn3c2nc2c3c(=O)[nH]c(=O)n2C)c1	1.5	·	?	?	-1.0%	·	·	·
COc1ccccc1NC(=O)Nc1ccnn1Cc1cccs1	-2.3	-4.1%	-3.0%	3.9%	3.98µM*	1.3µM*	0.651µM*	10.3µM*
COc1ccc(C(=O)N2CCCC(N3CCN(c4ccccc4OC)CC3)C2)c(OC)n1 (centres undefined)	-0.2	·	7.4%	-6.1%	-8.0%	·	·	·
COCCn1c(C)nnc1SCC(=O)NNC(=O)c1ccc(Cl)cc1	-8.6	·	-2.2%	-0.3%	-1.6%	·	·	·
COc1cccc(NC(=O)CSc2ncc(S(=O)(=O)c3ccccc3)c(=O)[nH]2)c1	5.0	4.7%	-1.1%	·	-4.3%	·	·	·
CCOC(=O)CCCCC(=O)c1[nH]c(=O)[nH]c1Cn1cnc2ccccc21	2.3	-12.7%	-2.6%	?	10µM*	10.3µM*	2.59µM*	25.9µM*
COc1ccc(C(c2c(C)[nH]n(-c3ccccc3)c2=O)c2c(C)[nH]n(-c3ccccc3)c2=O)cc1OC	4.5	-10.1%	?	11.6%	39.8µM*	?	?	3.6%
OC1(c2ccc(Cl)cc2)CCN(Cc2cn[nH]c2-c2ccccc2)CC1	-2.9	-25.4%	-0.5%	·	10µM*	41.1µM*	-10.3%	-12.3%
CC(=O)c1cc(-c2ccc(F)cc2)n(CCC(=O)NC(C)(C)C)c1C	-3.7	5.5%	-10.4%	-13.1%	·	·	·	·
COc1ccccc1NC(=O)Cc1cccs1	5.3	7.6%	-1.3%	-13.9%	3.6%	·	·	·
COc1ccccc1NC(=O)Nc1ccnn1C1CCCCC1	-0.2	-0.1%	5.5%	-2.9%	-0.9%	-7.1%	-16.8%	0.1%
COc1ccc(NC(=O)NC(C(F)(F)F)C(F)(F)F)cc1	2.4	4.3%	-3.6%	-2.2%	31.6µM*	?	-2.4%	?
Cc1[nH]n(-c2ccccc2)c(=O)c1N=Nc1ccc(C(=O)O)cc1	-2.5	·	2.1%	?	?	·	·	·
Cc1ccc(NC(=O)CSc2ncc(S(=O)(=O)c3ccccc3)c(=O)[nH]2)cc1C	3.5	-2.3%	8.7%	1.0%	25.1µM*	?	?	6.1%
O=C(NCCCN1CCCCCC1)c1ccc(CS(=O)(=O)Cc2ccccc2F)o1	-11.8	?	29.0%	?	39.8µM*	?	0.4%	-2.0%
COc1ccc(CCNC(=O)C2CC(=O)N(c3ccc(Br)cc3)C2)cc1OC (centres undefined)	4.0	3.3%	-12.5%	-11.8%	-7.0%	·	·	·
C/C1=C2/[N-]C(C(CC(N)=O)[C@@]2(C)CCC(=O)NCC(C)OP(=O)([O-])O[C@H]2[C@@H](O)[C@@H](n3cnc4cc(C)c(C)cc43)O[C@@H]2CO)[C@]2(C)N=C(/C(C)=C3N=C(/C=C4N=C1C(CCC(N)=O)C\4(C)C)[C@@H](CCC(N)=O)[C@]\3(C)CC(N)=O)[C@@H](CCC(N)=O)[C@]2(C)CC(N)=O.CC(=O)O.[Co] (some centres undefined)	7.5	·	-15.6%	?	·	8.19µM*	2.59µM*	·
CCN(CC)c1ccc2cc(-c3nnc(-c4ccccc4)o3)c(=O)oc2c1	?	1.5%	?	7.9%	19.7%	·	·	·
COC(=O)C(Cc1ccccc1)NC(=O)c1ccc(C)cc1 (centres undefined)	-1.9	-0.9%	2.7%	-7.4%	-6.4%	·	·	·

Screening data deposited in PubChem BioAssay by National Center for Advancing Translational Sciences (NCATS).
